# Results: PubChem BioAssay AID463173 (ICCB-Longwood Screening Facility, Harvard Medical School, 2010)
# Screen size: about 52,000 compounds; about 1,700 (3.3%) were called active. What follows is part of a selection rich in actives, with near analogues and random picks from the rest. Values without a mark were called inactive. Rule as the data show it: active = survival mostly below about 52% (no sharp cut-off); inactive = mostly above about 56%.
# System: Wild type
# Experiment: growth inhibition of S. aureus wild type versus tarO mutant, primary screen, teichoic acid synthesis inhibitors, RN4220, OD600 (AID 463173)
# Details: S. aureus RN4220 wild type/DeltatarO growth, OD600, 18 h, hits give low values, screened at 18.75 µg/mL (by protocol)
row,SMILES,survival
1,CCOC(=O)c1oc2c(c1C)-c1nn(Cc3ccc(Cl)cc3)cc1CC2,2% (active)
2,Cc1ccc(N(C)S(=O)(=O)c2nnc(NC(=O)CC(C)C)s2)cc1,87%
3,Cc1cc(C)cc(N(CC(=O)Nc2c(C)cc(C)cc2C)S(=O)(=O)c2c(C)nn(C)c2C)c1,-6% (active)
4,CCOC(=O)C1CCN(c2c(C(=O)c3ccc(C)cc3)cnc3ccc(F)cc23)CC1,3% (active)
5,CCc1cccc(NC(=O)CSc2ncc3c(n2)-c2ccccc2N(CC)S3(=O)=O)c1,95%
6,O=C(Cn1cc(SCc2ccccc2)c2ccccc21)N1CCCCCC1,83%
7,COC(=O)C(C)Sc1nc2c([nH]c3ccccc32)c(=O)n1-c1ccc(OC)cc1 (configuration not stated),75%
8,Cn1c(=O)c2cc(C(=O)NC3CCCCCC3)sc2c2ccccc21,89%
9,NC(=O)CSc1nnc(CNc2ccc(Cl)cc2)n1Cc1ccccc1,125%
10,O=C(Nc1cccc(F)c1)c1ccc2oc(=O)n(Cc3ccccc3)c2c1,81%
11,Cc1ccc2nc(N3CCN(c4ccc(F)cc4)CC3)c3nnnn3c2c1,14% (active)
12,COc1ccc(-c2nc3scc(CCNS(=O)(=O)c4c(C)noc4C)n3n2)cc1OC,123%
13,Cc1ccc2cccc(NC(=O)c3ccc(-c4ccc(Cl)cc4Cl)o3)c2n1,69%
14,Cc1ccc(-c2nnn(CC(=O)N(Cc3ccccc3)C(C(=O)NC3CCCC3)c3ccco3)n2)cc1 (configuration not stated),99%
15,O=C(NCc1ccc(F)cc1)c1ccc2oc(=O)n(Cc3ccccc3)c2c1,-4% (active)
16,COc1ccc(C)c2sc(N3CCN(C(=O)c4cccc(F)c4)CC3)nc12,133%
17,Cc1ccc(C)c(Nc2nc3nonc3nc2Nc2cccc(C)c2C)c1,4% (active)
18,COc1ccc(OC)c(NC(=O)CSc2nc3ccccc3nc2N2CCCCC2)c1,-10% (active)
19,Cc1ccc2oc(-c3ccc(NC(=O)c4cccc(F)c4)c(C)c3)nc2c1,100%
20,COc1cc(OC)c(NC(=O)c2cnn(-c3ccccc3)c2-n2cccc2)cc1Cl,80%
21,Fc1ccc(-c2nc(-c3cccs3)c(-c3cccs3)[nH]2)cc1,79%

row,SMILES,survival
1,COC(=O)c1c(NC(=O)C(C)Oc2ccc(Cl)cc2Cl)sc2c1CCCC2 (configuration not stated),57%
2,CCC(=O)C1=C(c2ccccc2)N(C(=O)CC)n2c(nnc2-c2ccccc2)S1,-6% (active)
3,CCOc1ccccc1CNC(=O)CN1C(=O)CCn2nc(-c3cn(C)c4ccccc34)cc21,87%
4,COc1ccccc1N1CCN(S(=O)(=O)c2ccc(-c3ccno3)cc2OC)CC1,82%
5,O=C(Nc1ccccc1C(=O)OCc1cc(=O)n2c3c(sc2n1)CCCC3)c1ccccc1,94%
6,COc1ccc(C(=O)NC(c2ccc(Cl)cc2)c2cc(Cl)c3cccnc3c2O)cc1 (configuration not stated),79%
7,CCCCn1c(=N)n(CCOc2ccccc2OC)c2ccccc21,81%
8,N#CCCCn1c(=O)oc2ccccc21,84%
9,Cc1ccc2scc(N3CCN(c4ccccc4)CC3)c(=O)c2c1,74%
10,O=C(CSc1nc(-c2ccco2)nc2cc(=O)[nH]n12)Nc1ccc(F)cc1,65%
11,O=C(COc1ccc(F)cc1)Nc1cccc(OCc2cc(=O)n3ccccc3n2)c1,73%
12,CC1CCN(S(=O)(=O)c2ccc3c(ccc(=O)n3CC(=O)Nc3ccc(C(C)C)cc3)c2)CC1,-2% (active)
13,COc1ccc(C(=O)N(Cc2ccc(N(C)C)cc2)Cc2ccco2)cc1Cl,81%
14,COC(=O)COc1ccc(S(=O)(=O)N2CCCCC2)cc1C,117%
15,CCCS(=O)(=O)Nc1cccc(-c2cn3ccsc3n2)c1,159%
16,CN(C)c1ccc(-c2nnc3n(Cc4ccccc4)c(=O)c4ccccc4n23)cc1,83%
17,Cc1ccc(OC(=O)c2snnc2C)cc1C,117%
18,COc1ccc(OCCCn2c(=O)oc3ccc(C)cc32)cc1,2% (active)
19,CCOc1ccccc1C(=O)Nc1cc(-c2nc3cccnc3s2)ccc1C,67%
20,O=S(=O)(c1ccc(Br)cc1)c1nnn2c1nc(NCc1ccc3c(c1)OCO3)c1sccc12,90%
21,Cc1ccc(NC(=O)N2CCC(n3c(C)nc4cccnc43)CC2)c(Cl)c1,71%

row,SMILES,survival
1,O=c1[nH]cc(COCC(F)(F)C(F)F)c(=O)[nH]1,111%
2,Cc1ccc2nc(COc3ccccc3NC(=O)c3ccc(F)cc3)cc(=O)n2c1,-3% (active)
3,O=C(COC(=O)CCCC1=NS(=O)(=O)c2ccccc2N1)Nc1ccc(Br)cc1,81%
4,c1ccc(N(c2ccccc2)c2nc(-n3nnc4ccccc43)nc(-n3nnc4ccccc43)n2)cc1,103%
5,CCCCN(C)C(=O)Cn1ncc2c([nH]c3ccc(C)cc32)c1=O,81%
6,OCc1nc2ccccc2n1Cc1ccccc1Cl,111%
7,COc1ccc(-n2c(SCC(=O)NCc3ccco3)nc3c([nH]c4ccccc43)c2=O)cc1,75%
8,CCOc1ccc(NC(=O)CSc2nc3ccccc3nc2N2CCOCC2)cc1,112%
9,Cc1ccc(N2CCN(S(=O)(=O)c3ccc(F)c(C(=O)Nc4ccc(Cl)cc4Cl)c3)CC2C)cc1 (configuration not stated),-6% (active)
10,CC(C)(C)C(=O)Nc1ccc2nc(SCCOc3ccccc3Cl)sc2c1,99%
11,CC(CN1CCCC1)OC(=O)c1ccc(F)cc1 (configuration not stated),109%
12,CCc1ccc(OC(C)C(=O)Nc2c(C(=O)c3ccccc3)oc3ccccc23)cc1 (configuration not stated),13% (active)
13,O=C(c1ccc(F)cc1)n1nc(-c2ccc(Cl)cc2)nc1NCc1ccco1,76%
14,Cc1ccc(-c2nnc(NC3CCCC3)s2)cc1,126%
15,CCOc1ccc(N(CC)C(=O)c2cc3c(s2)-c2ccccc2OC3)cc1,88%
16,CCC(C)(C)NC(=O)C1CCN(S(=O)(=O)c2ccc3c(c2)CCCN3C(C)=O)CC1,71%
17,CS(=O)(=O)NCCc1csc2nc(-c3ccccc3)nn12,-4% (active)
18,COc1ccc2c(c1)CCc1c(C(=O)Nc3c(C)nn(Cc4ccccc4)c3C)noc1-2,92%
19,CC(C)OC(=O)C1=C(N)OC2=C(C(=O)CCC2)C1c1ccccc1F (configuration not stated),114%
20,CCn1c(SCCN2CCCC2)nnc1C1CCCN(C(=O)c2ccc3c(c2)OCO3)C1 (configuration not stated),114%
